Data on 12 compounds can be found in PubChem BioAssay (NCATS).

In test [1] the target is DNA repair nuclease/redox regulator APEX1 (Homo sapiens) (UniProt P27695). The test can be described thus: qHTS Validation Assay for Inhibitors of the Human Apurinic/apyrimidinic Endonuclease 1 (APE1) (AID 1705;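 further: TAMRA fluorescence gain over two minutes as APE1 cuts a quenched THF abasic duplex; series mostly up to about 57 µM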). Summed up:
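Read-out: TAMRA fluorescence (525 nm ex, 598 nm em) from cleavage of a quenched THF abasic-site duplex, 50 nM final; activity taken as intensity change between third and first of three reads 60 s apart.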
(In general: qHTS replaces the single test concentration by a dilution series.)

A short description of test [2]: Counterscreen for APE1 Inhibitors: Fluorescent Dye Displacement Validation Assay (AID 1707). Summed up: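 Thiazole Orange (250 nM) bound to 50 nM TAMRA-labelled dsDNA with tetrahydrofuran abasic site; displacement by DNA-binding compounds lowers fluorescence. Buffer 50 mM Tris-HCl pH 7.5, 50 mM NaCl, 2 mM MgCl2, 0.01% Tween-20; endpoint read at 480/540 nm.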
The target of test [3] is Endonuclease 4 (Escherichia coli (strain K12)) (UniProt P0A6C1). The test can be described thus: Counterscreen for APE1 Inhibitors: qHTS Validation Assay for Inhibitors of Endonuclease IV (AID 1708). An outline of the steps: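 Enzymatic AP-site incision assay using a double-stranded THF substrate labelled with TAMRA and BHQ-2; released fluorescence signals activity. Enzyme 2 nM, substrate 50 nM, 15 min compound preincubation.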

Test [4] in a line: qHTS for differential inhibitors of proliferation of Plasmodium falciparum line 7G8 (AID 1815).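 Further: parasite growth measured after three days of incubation.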 Further: potency means the concentration at half of the fitted maximal effect.
Test [5] is described as follows: qHTS for differential inhibitors of proliferation of Plasmodium falciparum line GB4 (AID 1816).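 Further: parasite growth measured after 72 h incubation.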 Further: potency means the concentration at half of the fitted maximal effect. The note with it: Potency: Plasmodium falciparum GB4 proliferation inhibition.
Test [6] in a line: qHTS for differential inhibitors of proliferation of Plasmodium falciparum line 3D7 (AID 1876). Further: potency means the concentration at half of the fitted maximal effect.
A short description of test [7]: qHTS for differential inhibitors of proliferation of Plasmodium falciparum line D10 (AID 1877).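 Further: parasites grown with compound for 72 h before DNA staining.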 Further: potency means the concentration at half of the fitted maximal effect.
The nature of test [8]: qHTS for differential inhibitors of proliferation of Plasmodium falciparum line Dd2 (AID 1882). Further: nearly all actives have a fitted effect of over 65% in size. Further: potency means the concentration at half of the fitted maximal effect. The note with it: Potency: Plasmodium falciparum Dd2 proliferation inhibition. Summed up:
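SYBR Green I DNA fluorescence read-out, ex 485/em 535 nm. Signals were normalized to 0.29 uM artemisinin and DMSO wells, then corrected using vehicle-only plates flanking each stack. Parasite growth ran 72 h in erythrocytes before lysis.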

Test [9] can be described thus: qHTS for differential inhibitors of proliferation of Plasmodium falciparum line W2 (AID 1883).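 Further: parasites grown with compound for 72 h before lysis and staining.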 Further: potency means the concentration at half of the fitted maximal effect. The note with it: Potency: Plasmodium falciparum W2 proliferation inhibition.
The nature of test [10]: qHTS for differential inhibitors of proliferation of Plasmodium falciparum line HB3 (AID 1886).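 Further: parasites grown with compound for 72 h before SYBR Green readout.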 Further: potency means the concentration at half of the fitted maximal effect. The note with it: Potency: Plasmodium falciparum HB3 proliferation inhibition.
Test [11] in a line: qHTS Assay for Identification of Small Molecule Inducers of Hypoxia Response (AID 2120; active means well fitted curve in the direction sought with a large enough effect in the signal ratio, with a control signal flat, not every such curve was filed as active; the % refers to the signal ratio). An outline of the steps:
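Induction of beta-lactamase reporter activity was measured in CellSensor HRE-bla ME-180 cells after 17 h compound treatment at 37 degrees C, using CCF4 substrate and the 460nm/530nm emission ratio to derive AC50 values.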

Test [12] has as its target Ferritin light chain (Equus caballus) (UniProt P02791). The test can be described thus: qHTS Validation Assay for Identification of Novel General Anesthetics (AID 2323). Further: series mostly up to about 77 µM. An outline of the steps:
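10 uM horse-spleen apoferritin + 1-AMA (50% saturated, PBS); cpd pin-transferred, 10 min RT. Ex 380/Em 535 nm endpoint. Activity normalized between free 1-AMA and 1-AMA/apoferritin; 4-parameter Hill fit of concentration-response.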

The target of test [13] is ATP-dependent DNA helicase Q1 (Homo sapiens) (UniProt P46063). The test can be described thus: qHTS Validation Assay for Inhibitors of RecQ-Like Dna Helicase 1 (RECQ1) (AID 2353). Summed up:
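50 nM RECQ1T1 preincubated 15 min with compound in Tris pH 8.0 buffer with MgCl2, DTT, Tween-20 and 2.5 ug/ml poly(dI-dC); started with 200 nM TAMRA/BHQ-2 forked duplex and 2 mM ATP. Unwinding read as fluorescence (525/598 nm), two reads 2 h apart.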

The target of test [14] is RecQ-like DNA helicase BLM (Homo sapiens) (UniProt P54132). The test can be described thus: qHTS Validation Assay for Inhibitors of Bloom's syndrome helicase (BLM) (AID 2364). Summed up:
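Forked 20-bp duplex substrate (200 nM, TAMRA/BHQ-2) plus 2 mM ATP added after 15 min compound preincubation with 50 nM enzyme, pH 8.0, poly(dI-dC) 2.5 ug/ml. Strand separation followed by fluorescence (525/598 nm) over 2 h, normalized to enzyme-free and DMSO controls.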

Test [15] can be described thus: Cytometric Cell-Based qHTS for Inhibitors of the mTORC1 Signaling Pathway in MEF (Tsc2-/-, p53-/-) Cells (AID 2660).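 Further: percent of cells above a phospho-rpS6 to PI ratio cutoff in each well; series mostly up to about 38 µM.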 An outline of the steps: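 Tsc2-/-, p53-/- MEFs (empty vector) exposed to compound 24 h at 37 C, fixed, stained with Alexa-488 anti-phospho-rpS6 Ser235/236 and propidium iodide. Acumen laser scanning; phospho-S6/PI ratio thresholded against 7.5 nM rapamycin, reported as % positive cells.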

Test [16] is described as follows: High Content Imaging Cell-Based qHTS for Inhibitors of the mTORC1 Signaling Pathway in MEF (Tsc2-/-, p53-/-) Cells (AID 2666).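 Further: percent of cells scored positive for phospho-rpS6 Ser235/236 immunostaining by imaging.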 Summed up:
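Cells were plated, dosed with compound after 24 hrs, and incubated another 24 hrs at 37 degree Celsius. Fixed cells were immunostained for phospho-rpS6 Ser235/236 and counterstained, and the normalized signal was scored as % active cells against rapamycin and DMSO controls.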

Test [17] in a line: High Content Imaging Cell-Based qHTS for Inhibitors of the mTORC1 Signaling Pathway in MEF Cells (AID 2667).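 Further: Tsc2-/- p53-/- MEFs stably re-expressing wild-type Tsc2 exposed 24 h; series mostly up to about 38 µM.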 An outline of the steps: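 Immunofluorescence for rpS6 phosphorylation in MEFs of Tsc2-/-, p53-/- background rescued with WT Tsc2. Compound exposure lasted 24 hrs. Inhibition was scored against rapamycin-treated control wells.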
The nature of test [18]: Cytometry Cell-Based qHTS for Inhibitors of the mTORC1 Signaling Pathway in MEF cells (AID 2668). Further: potency means the concentration at half of the fitted maximal effect. An outline of the steps: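 Read-out: phospho-rpS6 Ser235/236 immunofluorescence normalized to propidium iodide intensity, scored as % active cells against a rapamycin (7.5 nM) threshold. Cells: Tsc2-/-, p53-/- MEFs stably expressing WT Tsc2, compound-treated 24 hrs at 37 degree Celsius.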

SMILES strings stand for the structures. Results filed as inconclusive are left out. Active and inactive are the calls of the source. Unless noted, the call rests on the fitted dose curve; in most records, active means well fitted curve in the direction sought with a large enough effect; inconclusive means small, poorly fitted or top-dose-only effect, or another doubt; inactive means no such curve, though single readings can be large; an effect the other way counts as inactive or inconclusive.

Chain of ATP-dependent DNA helicase Q1 (Homo sapiens) (P46063 whole entry, looked up): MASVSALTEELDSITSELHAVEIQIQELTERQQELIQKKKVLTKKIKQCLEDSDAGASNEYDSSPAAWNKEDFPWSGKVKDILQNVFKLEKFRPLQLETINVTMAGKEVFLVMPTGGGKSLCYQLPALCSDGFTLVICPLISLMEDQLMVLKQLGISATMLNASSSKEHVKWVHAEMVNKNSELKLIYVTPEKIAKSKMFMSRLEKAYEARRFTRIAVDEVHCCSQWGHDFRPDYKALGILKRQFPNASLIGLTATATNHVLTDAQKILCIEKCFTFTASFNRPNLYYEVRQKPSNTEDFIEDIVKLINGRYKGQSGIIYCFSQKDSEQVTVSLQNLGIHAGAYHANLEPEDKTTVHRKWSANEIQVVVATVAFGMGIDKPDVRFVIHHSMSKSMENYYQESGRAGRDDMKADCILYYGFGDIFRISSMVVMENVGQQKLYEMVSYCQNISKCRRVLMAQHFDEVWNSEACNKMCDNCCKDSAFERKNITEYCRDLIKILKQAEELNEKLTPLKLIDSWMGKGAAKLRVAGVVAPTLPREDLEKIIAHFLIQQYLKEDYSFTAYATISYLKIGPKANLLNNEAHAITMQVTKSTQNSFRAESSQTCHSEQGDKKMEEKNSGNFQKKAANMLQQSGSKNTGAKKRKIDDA
Chain of Ferritin light chain (Equus caballus) (P02791 2-175 limits assumed): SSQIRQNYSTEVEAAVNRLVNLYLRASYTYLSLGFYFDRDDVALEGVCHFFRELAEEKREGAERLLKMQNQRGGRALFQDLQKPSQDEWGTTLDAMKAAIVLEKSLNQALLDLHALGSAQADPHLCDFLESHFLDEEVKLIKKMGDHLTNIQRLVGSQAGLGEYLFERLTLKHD
Chain of DNA repair nuclease/redox regulator APEX1 (Homo sapiens) (P27695 whole entry, looked up): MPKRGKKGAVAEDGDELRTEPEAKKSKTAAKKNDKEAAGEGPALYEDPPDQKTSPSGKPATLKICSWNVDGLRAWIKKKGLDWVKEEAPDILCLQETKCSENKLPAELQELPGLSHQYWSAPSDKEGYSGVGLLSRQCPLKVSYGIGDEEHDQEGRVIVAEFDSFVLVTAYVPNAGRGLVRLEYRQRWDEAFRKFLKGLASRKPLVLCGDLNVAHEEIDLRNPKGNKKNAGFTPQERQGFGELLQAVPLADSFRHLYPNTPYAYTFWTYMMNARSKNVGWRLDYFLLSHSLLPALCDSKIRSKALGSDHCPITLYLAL
Chain of RecQ-like DNA helicase BLM (Homo sapiens) (P54132 whole entry, looked up): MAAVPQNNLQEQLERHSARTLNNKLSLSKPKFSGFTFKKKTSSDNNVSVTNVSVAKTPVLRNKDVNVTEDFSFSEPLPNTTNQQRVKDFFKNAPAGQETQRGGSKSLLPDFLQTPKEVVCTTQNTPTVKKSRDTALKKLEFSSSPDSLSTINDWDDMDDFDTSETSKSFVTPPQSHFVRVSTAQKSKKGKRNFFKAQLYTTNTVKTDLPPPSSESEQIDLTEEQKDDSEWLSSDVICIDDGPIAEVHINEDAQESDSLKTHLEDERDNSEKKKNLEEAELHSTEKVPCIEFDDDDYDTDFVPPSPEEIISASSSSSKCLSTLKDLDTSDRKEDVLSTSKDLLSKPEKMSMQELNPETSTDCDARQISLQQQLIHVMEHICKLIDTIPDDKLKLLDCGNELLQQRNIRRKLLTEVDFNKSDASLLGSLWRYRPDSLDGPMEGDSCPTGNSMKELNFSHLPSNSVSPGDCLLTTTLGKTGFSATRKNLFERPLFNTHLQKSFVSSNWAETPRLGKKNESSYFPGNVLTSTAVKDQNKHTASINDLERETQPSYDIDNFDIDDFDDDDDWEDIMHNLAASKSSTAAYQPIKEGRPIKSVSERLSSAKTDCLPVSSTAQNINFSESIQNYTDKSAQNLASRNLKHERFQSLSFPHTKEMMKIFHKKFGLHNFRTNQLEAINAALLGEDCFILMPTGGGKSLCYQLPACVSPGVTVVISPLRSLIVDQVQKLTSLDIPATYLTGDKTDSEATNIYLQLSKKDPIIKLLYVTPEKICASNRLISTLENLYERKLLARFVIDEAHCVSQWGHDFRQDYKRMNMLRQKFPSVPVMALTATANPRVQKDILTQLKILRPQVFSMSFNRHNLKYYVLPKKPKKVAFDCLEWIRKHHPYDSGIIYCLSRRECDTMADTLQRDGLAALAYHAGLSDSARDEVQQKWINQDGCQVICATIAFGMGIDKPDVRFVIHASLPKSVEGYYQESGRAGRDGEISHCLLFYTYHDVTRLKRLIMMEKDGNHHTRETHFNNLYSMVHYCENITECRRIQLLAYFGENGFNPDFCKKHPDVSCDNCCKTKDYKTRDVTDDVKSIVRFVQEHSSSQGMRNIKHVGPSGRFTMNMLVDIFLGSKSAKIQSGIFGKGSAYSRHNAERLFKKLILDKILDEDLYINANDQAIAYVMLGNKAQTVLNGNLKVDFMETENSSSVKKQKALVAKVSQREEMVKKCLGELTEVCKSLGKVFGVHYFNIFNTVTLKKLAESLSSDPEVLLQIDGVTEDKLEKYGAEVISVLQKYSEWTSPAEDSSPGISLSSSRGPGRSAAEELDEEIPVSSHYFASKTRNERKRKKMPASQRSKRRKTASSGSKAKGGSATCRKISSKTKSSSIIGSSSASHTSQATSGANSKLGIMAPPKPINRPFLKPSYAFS

With `CCCC(C)(COC(N)=O)COC(=O)NC(C)C` (stereo unspecified), the result in test [1], in test [3], in [11], in test [12], in test [13] and in test [15] was inactive. Moreover, the Potency entry in [2], in test [4], in test [5], in test [6], in test [7] and in test [8] was “inactive” throughout. Also, the Potency entry in [9], in test [10], in test [14], in test [16], in test [17] and in [18] was “inactive” each time.

Take `Oc1ccccc1-c1ccccc1`: the compound was called inactive in [11].

For `CN(C)CCC=C1c2ccccc2CCc2ccccc21`, the Potency was 10 µM (active) in test [4]; 7.94 µM (active) in [5]; 8.91 µM (active) in [7]; 3.16 µM (active) in test [9]; 14.1 µM (active) in test [10].

For the compound `CC(O)(CS(=O)(=O)c1ccc(F)cc1)C(=O)Nc1ccc(C#N)c(C(F)(F)F)c1` (stereo unspecified), the result in [15] was inactive. Also, the Potency entry in [16], in [17] and in test [18] was “inactive” in each case.

For the compound `CC(COc1ccccc1)N(CCCl)Cc1ccccc1` (stereo unspecified), the Potency in [4] is 7.94 µM (active); in test [9], 2.51 µM (active).

Turning to `Fc1ccc(C(OCCN2CCN(CCCc3ccccc3)CC2)c2ccc(F)cc2)cc1`, the compound was classed as inactive in [1] and in test [13]. Also, in test [2], the Potency entry is “inactive”. The Potency was 3.98 µM (active) in test [4]; 3.98 µM (active) in test [5]; 7.08 µM (active) in [6]; 12.6 µM (active) in test [7]; 7.94 µM (active) in [8]; 2.82 µM (active) in test [9]. Also, the Potency in [10] is 4.47 µM (active); in test [18], 18.5 µM (active).

Turning to `CC(=O)[C@H]1CC[C@H]2[C@@H]3CC[C@H]4C[C@](C)(O)CC[C@]4(C)[C@H]3CC[C@]12C`, in [15], the compound was called inactive. Besides, the Potency entry in test [16], in test [17] and in test [18] was “inactive” throughout.

With `Cc1nc2n(c(=O)c1CCN1CCC(c3noc4cc(F)ccc34)CC1)CCCC2`, the Potency in test [4] is 11.2 µM (active); in test [5], 11.2 µM (active); in [6], 12.6 µM (active); in test [7], 10 µM (active); in test [9], 10 µM (active).

Consider `NCC(O)c1ccc(O)cc1` (stereo unspecified), for which the Potency result in test [2], in test [4], in test [5], in test [6], in test [7] and in [8] was “inactive” each time. The Potency entry in test [9], in [10], in test [14], in [16], in test [17] and in [18] was “inactive” throughout. For the same compound, the call in test [3], in [11], in [12], in test [13] and in [15] was inactive.

As to `CCOP(=S)(OCC)Oc1cc(C)nc(C(C)C)n1`, the result in test [11] was inactive.

Take `COc1ccc(C(CN(C)C)C2(O)CCCCC2)cc1` (stereo unspecified): the result in test [15] was inactive. The Potency entry in test [16], in [17] and in [18] was “inactive” each time.

Take `CC[C@@H](CO)NC(=O)[C@@H]1C=C2c3cccc4[nH]cc(c34)C[C@H]2N(C)C1`: the call in [15] was inactive. In addition, the Potency entry in [16], in test [17] and in test [18] was “inactive” throughout.
